Rows were chosen to be rich in hits. Some 9.3% of all compounds tested hit in one or more screens of this group.
M1 antag: antagonists of rat M1 muscarinic receptor. P08482. CHO-M1 cells, Fluo-4 calcium, ACh EC80 antagonist mode; stronger effect = lower value. B-score at 10 µM. hit rate 3.4% among 64,000. AID 628;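 active = calcium fluorescence response, raw or row-and-column corrected B-score, differing from the plate sample mean either way at a set confidence level, mostly lower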
Target sequence (P08482 whole entry, looked up): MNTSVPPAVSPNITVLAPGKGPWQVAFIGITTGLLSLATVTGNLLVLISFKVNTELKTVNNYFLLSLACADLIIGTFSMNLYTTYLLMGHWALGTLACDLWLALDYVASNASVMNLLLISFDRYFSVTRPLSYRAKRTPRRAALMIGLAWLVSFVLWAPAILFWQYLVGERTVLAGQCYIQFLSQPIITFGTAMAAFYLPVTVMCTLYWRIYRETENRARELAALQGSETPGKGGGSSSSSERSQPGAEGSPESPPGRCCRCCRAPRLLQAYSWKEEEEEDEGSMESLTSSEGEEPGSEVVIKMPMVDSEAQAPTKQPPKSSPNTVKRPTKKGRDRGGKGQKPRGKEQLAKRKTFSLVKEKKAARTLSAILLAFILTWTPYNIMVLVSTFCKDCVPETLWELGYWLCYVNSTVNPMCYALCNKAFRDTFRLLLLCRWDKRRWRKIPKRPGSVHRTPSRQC
A340 absorber: compound absorbs light at 340 nm. compound absorbance at 340 nm, fold over control. 65,000 tested, under 10 active. fold change at 10 µM. AID 708;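 active = at 10 µM dose, initial 340 nm absorbance at least 2 fold that of control wells; inactive = change under 2 fold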;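 note: initial absorbance extrapolated from kinetic A340 decline of NADH oxidation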
Fluor 339 460: intrinsic fluorescence of library compounds, ex339/em460 – biochemical, MLSMR library, data from DPM-DC assay, artefact control, profiling panel. compound autofluorescence, ex339/em460 nm, NADH buffer; stronger effect = higher value; 1 = no-compound wells, NADH background. fluorescence fold increase at 10 µM. hit rate 5.5% among 65,000. AID 709;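 active = at 10 µM, mean starting fluorescence two-fold or more over control wells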;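 note: signal is the first read of a kinetic run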
M1 ag: activates the M1 muscarinic receptor | CHO-M1 cells, Fluo-4 calcium fluorescence, agonist mode; stronger effect = higher value | B-score at 10 µM | hit rate 3% among 64,000 | AID 626;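 active = fluorescence rise, raw or as B-score row- and column-corrected plate score, outside the 99.7% band of its plate's samples, either direction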
NADH enzymes: inhibitors of enzymes used to reach an NAD/NADH endpoint. IC50, µM (titrated, usually from 10 µM), for inactives: at the highest dose inhibition. hit rate 0.02% among 65,000. coupled PK/LDH NADH assays, four targets. AID 774;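 active = single-dose screening hits from any of four coupled enzyme assays that gave an IC50 when retested across doses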;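 note: the DPM-DC format reads NADH fluorescence rather than 340 nm absorbance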
Htt clearance: mutant huntingtin protein clearance; hit rate 0.42% among 47,000; inhibition, % at 1.5 µM; HeLa Exon1htt(103Q)mCFP, aggregate imaging; zero = plate's median compound well; AID 853;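 active = inhibition of aggregate fluorescence above about 70%, also judged a hit by eye on the cell image, limit read from the data, passing the limit was not always enough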;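 note: cells exposed to compound for three days before fixation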
An asterisk follows results filed as active; . = not tested or not shown.

SMILES	M1 antag	A340 absorber	Fluor 339 460	M1 ag	NADH enzymes	Htt clearance
Cn1cc(CCC(=O)N2CCC3(CC2)OCCO3)c2ccccc21	-0.0391	0.97	1	0.135	8.0%	35.4
Cc1c2ccncc2c(C)c2c1[nH]c1ccccc12	-0.425	1	2.02*	34.6*	1.0%	.
CCOP(=S)(OCC)c1ccc(N(C)C)cc1	-0.382	1.02	1.04	2.97*	1.0%	-29.7
CCOC(=O)c1c(C)n(Cc2ccccc2)c2ccc(OCC(O)CN3C(=O)CNC3=O)cc12 (configuration not stated)	0.0103	1.03	1.09	0.793	4.0%	-95.9
Cc1[nH]c2ccccc2c1/C=N/O	1.97	1.02	1.18	0.326	4.0%	8.1
CN=C(SCc1cc2c(cc1Cl)OCO2)c1c(O)n(C)c(=O)n(C)c1=O	-0.136	1.04	1.14	1.02	7.0%	-1.3
CN1C(=O)N(C)C(=O)C2(Sc3ccccc3C2=O)C1=O	-0.0489	1.04	5.03*	0.966	4.0%	.
CCOC(=O)c1c(N)n(CCN2CCCCC2)c2nc3ccccc3nc12	0.026	1.05	4.92*	0.0187	10.0%	-20.7
CCCCOCCCn1c(N)c(C(=O)OC(C)COC)c2nc3ccccc3nc21 (configuration not stated)	-0.802	1.04	2.35*	3.84	11.0%	.
CC(=O)Nc1ccc(OC(=O)c2ccccc2N)cc1	0.997	1	1.81	0.614	2.0%	-56.8
O=C(COc1ccccc1)N1CCN(CC(O)COc2ccccc2)CC1 (configuration not stated)	-0.473	1.01	0.94	-0.157	11.0%	.
Cc1cc(OC(=O)CCNC(=O)OC(C)(C)C)c2c3c(c(=O)oc2c1)CCC3	-1.32	1.02	1.07	7.1*	3.0%	-4.1
Cc1cc(N2CCOCC2)nc2ccc(NC(=O)CCC(=O)N3CCC4(CC3)OCCO4)cc12	0.317	1.06	4.76*	-0.225	11.0%	-6.5
CN(C)c1ccc(P(=S)(N(C)C)N(C)C)cc1	0.71	1.04	1.08	-0.557	2.0%	.
Cc1c(/C=C2/CC3C4CC=C5CC(O)CCC5(C)C4CCC3(C)C2=O)cnn1C (configuration not stated)	.	.	.	.	.	3.7
C=CCOC(=O)COc1cc(C)cc2oc(=O)c3c(c12)CCC3	-0.651	1.01	2.42*	0.849	3.0%	25.4
CCCCCCN=Cc1c(O)n(C)c(=O)n(C)c1=O	.	.	.	.	.	-1.4
CCC(C)NC(=O)c1c(N)n(Cc2ccc3c(c2)OCO3)c2nc3ccccc3nc12 (configuration not stated)	1.18	1.03	3.95*	-0.388	7.0%	-17.0
CC(C)(C)OC(=O)c1c(N)n(Cc2ccco2)c2nc3ccccc3nc12	-0.393	0.98	2.5*	-0.36	4.0%	.
CCC12CN3CC(CC)(CN(C1)C3c1cccnc1)C2=O (configuration not stated)	.	.	.	.	.	29.8
C=CCn1c(O)c(C(C)=NCc2cc(OC)cc(OC)c2)c(=O)[nH]c1=O	-1.02	1.04	1.15	-0.0254	5.0%	.
Nc1c(C(=O)NCCc2ccccc2)c2nc3ccccc3nc2n1CCN1CCOCC1	0.0428	1	3.88*	-0.427	6.0%	-22.6
CC1(C)CC(n2[nH]c(=O)c3c2NC(=O)CSC3c2ccc(F)cc2)CCO1 (configuration not stated)	0.559	1.08	1.1	0.0304	1.0%	.
CNC(=O)Oc1ccc2c(c1)C(=O)c1ccccc1CO2	.	.	.	.	.	14.7
COCCCn1c(N)c(C(=O)OC(C)COC)c2nc3ccccc3nc21 (configuration not stated)	0.252	1.09	3.9*	0.644	14.0%	.
SMILES	M1 antag	A340 absorber	Fluor 339 460	M1 ag	NADH enzymes	Htt clearance
CCCC(=O)c1c(O)[nH]c(=O)[nH]c1=O	0.0268	1.02	1.07	0.00628	5.0%	.
COCCn1cc(C(=O)N2CCC3(CC2)OCCO3)c2c3ccccc3n(C)c2c1=O	-0.235	1.03	4.31*	-1.02	7.0%	-9.6
CCC(C)OC(=O)c1c(N)n(Cc2cccs2)c2nc3ccccc3nc12 (configuration not stated)	.	.	.	.	.	-4.6
CN(C)CCN=Cc1c(O)n(-c2cccc(C(F)(F)F)c2)c(=O)[nH]c1=O	-1.17	0.98	1.09	0.0228	6.0%	.
CCN1CCC2(CC1)NC(CO)(CO)CO2	.	.	.	.	.	45.1
CCCCOC(=O)COc1cc(C)cc2oc(=O)c3c(c12)CCC3	.	1.05	1.61	.	3.0%	.
Cc1cc(OCc2nn[nH]n2)c2c3c(c(=O)oc2c1)CCCC3	0.353	1.1	3.81*	-0.526	8.0%	33.4
CCOc1ccc(-n2c(O)c(C=Nc3ccc(N4CCOCC4)cc3)c(=O)[nH]c2=O)cc1	0.645	1.19	1.05	-0.221	0.0%	.
Cc1cccc(N2CCc3c2nc2ccccc2c3N)c1	-0.9	1.07	3.8*	-0.785	0.0%	.
c1ccc2c(c1)[nH]c1cnccc12	-0.0104	1	2.42*	-0.13	1.0%	.
CCOc1cc(C2NCc3ccccc3-n3cccc32)ccc1O (configuration not stated)	-1.4	1.02	1.07	-1.05	5.0%	.
CCC(C)NC(=O)c1c(N)n(CC2CCCO2)c2nc3ccccc3nc12 (configuration not stated)	0.369	1.02	2.47*	-0.217	4.0%	.
Nc1ccccc1C(=O)OCCOc1ccccc1	0.308	1.04	2.8*	0.758	7.0%	.
CCCNc1oc(-c2cccc3ccccc23)nc1C#N	-0.455	1.06	3.77*	-0.665	6.0%	.
C=CCNC(=O)c1c(N)n(Cc2ccco2)c2nc3ccccc3nc12	.	.	.	.	.	-8.0
CN1CCc2nc(SCC(=O)OC(C)(C)C)c(C#N)cc2C1	0.29	1.05	2.32*	-0.0139	7.0%	.
CCCCn1c(N)c(C(=O)NCCN2CCOCC2)c2nc3ccccc3nc21	-0.673	1.08	2.08*	0.432	7.0%	.
CC(=O)OC1N=C(c2ccccc2)c2cc(C)ccc2NC1=O (configuration not stated)	.	.	.	.	.	-6.1
CC12CN3CC(C)(CN(C1)C3c1cccs1)C2O (configuration not stated)	1.16	1	1.05	-0.601	5.0%	-41.8
Cc1ccc2cc3cc(C(=O)N4CCC5(CC4)OCCO5)oc3nc2c1	0.0541	1.2	3.52*	0.554	15.0%	21.8
CC(C)CCNC(=O)c1c(N)n(CC2CCCO2)c2nc3ccccc3nc12 (configuration not stated)	0.0585	.	.	-1.42	.	.
COCCNC(=O)c1c(N)n(Cc2ccco2)c2nc3ccccc3nc12	.	.	.	.	.	12.5
Nc1c(C(=O)NCCN2CCOCC2)c2nc3ccccc3nc2n1Cc1ccco1	-0.00242	1	3.89*	6.7*	12.0%	-2.4
Cc1ccnc(-n2c(C)nc3ccccc3c2=O)c1	.	1.04	1.11	.	6.0%	.
Cc1cc(OCc2ccc([N+](=O)[O-])cc2)c2c3c(c(=O)oc2c1)CCCC3	.	.	.	.	.	24.2
COc1ccc(CCNC(=O)c2c(N)n(CCN3CCOCC3)c3nc4ccccc4nc23)cc1	-0.52	1.03	3.36*	0.169	2.0%	18.8
N=Cc1c(O)n(-c2cccc(Cl)c2)c(=O)[nH]c1=O	-0.738	1.07	1.15	2.5*	2.0%	-72.1

Screening data from PubChem.
